# Results reported in PubChem BioAssay (Tox21).
# “And” between values parts separate entries of the source, which are not always exact repeats. Equal values may be shown once. Results filed as inconclusive are left out. A call without a number means that no potency is given here. Where a structure was tested more than once in an assay, its records may differ in their call. The source made the active and inactive calls. Calls follow the shape of the dose curve; as a rule, active = well fitted cell-killing curve with a large enough effect in the repeat runs; inconclusive = weak or mixed curves; inactive = flat fitted curve, though single readings scatter.
# Test: qHTS RealTime-Glo MT Cell Viability Assay in HepG2 cells - 16 hour (AID 1224885); also: nearly all actives have a fitted effect of over 50% in size
# Conditions: RealTime-Glo luminescence; series mostly up to 76.8 µM; activity change, negative = cytotoxic: at the top concentration
# Source text: U.S. Tox21 Program National Center for Advancing Translational Sciences [NCATS] NIH Chemical Genomics Center [NCGC] U.S. Environmental Protection Agency [EPA] National Institutes of Environmental Health Sciences [NIEHS] National Toxicology Program [NTP] U.S. Food and Drug Administration [FDA] Tox21 Assay Overview: Measure of cell viability is critical in the cell-base assay. Analysis of cell viability is necessary for the characterization of cell responses to cytotoxic drugs and environmental stress. A RealTime-Glo MT Cell Viability Assay to monitor cell viability in real time of continues cell culture during 40 hours of compound treatment was used to screen Tox21 10K library compounds in HepG2 cells. The RealTime-Glo MT Cell Viability Assay is a nonlytic, homogeneous, bioluminescent method to measure cell viability in real time using a simple, plate-based method. The assay involves adding NanoLuc luciferase and a cell-permeant prosubstrate to cells in culture. Viable cells reduce the proprietary prosubstrate to generate a substrate for NanoLuc luciferase. This substrate diffuses from cells into the surrounding culture medium, where it is rapidly used by the NanoLuc Enzyme to produce a luminescent signal. The signal correlates with the number of viable cells, making the assay well suited for cytotoxicity studies.
# Tox21 Assay Protocol Summary: The mixture of HepG2 cell suspension and reagents were dispensed at 600cells/6 ul/well in 1536-well tissue culture treated black solid bottom plates using a Multidrop dispenser. After the assay plates were incubated at a 37 C/5% CO2 incubator for 5 hours, 23 nL of compounds dissolved in DMSO, positive and negative controls was transferred to the assay plate by a pintool work station. The plates were incubated at 37 C for 40 hours. The luminescence intensity were measured at 0h, 8h, 16h, 24h, 32h and 40h time points using ViewLux plate reader during compound treatment.
# Potency is read from the fitted curve at half-maximal effect.
SMILES,Potency,"activity change, negative = cytotoxic"
CCCCCCCC/C=C\CCCCCCCC(=O)O,inactive,
Cc1ccc(/C(=C\CN2CCCC2)c2ccccn2)cc1,inactive,
CCCCCCCCCCCCO,inactive,
Cc1ccc([N+](=O)[O-])c(C)c1,inactive,
CC1(C)C(C=C(Cl)Cl)C1C(=O)OCc1cccc(Oc2ccccc2)c1 (stereo not given),inactive,
CC(=O)[C@H]1CC[C@H]2[C@@H]3CC=C4C[C@@H](O)CC[C@]4(C)[C@H]3CC[C@]12C,inactive,
c1ccc2ncccc2c1,inactive,
C=CN1CCCC1=O,inactive,
c1ccc2c(c1)[nH]c1ccccc12,inactive,
CC1(C)OC(=O)NC1=O,inactive,
O=[Se](O)O,inactive,
Nc1ccc(O)c(N)c1,inactive,
CC(=O)O[C@]1(C(C)=O)CC[C@H]2[C@@H]3C=C(Cl)C4=CC(=O)CC[C@]4(C)[C@H]3CC[C@@]21C,inactive,
C1CN(SSN2CCOCC2)CCO1,,-2.99% (inactive)
c1ccc2cc3ccccc3cc2c1,inactive,
C=CCCCCCCCCCC,inactive,
CC(=O)Oc1ccc(C(c2ccc(OC(C)=O)cc2)c2ccccn2)cc1,inactive,
COC(=O)CC(=O)OC,inactive,
Nc1cc(Cl)c(N)c(Cl)c1,inactive,
C=CC(=O)OCCCC,inactive,

SMILES,Potency,"activity change, negative = cytotoxic"
CCC(=O)O[C@H]1[C@H](O[C@@H]2[C@@H](C)[C@H](O[C@H]3C[C@@](C)(OC)[C@@H](O)[C@H](C)O3)[C@@H](C)C(=O)O[C@H](CC)[C@@](C)(O)[C@H](O)[C@@H](C)C(=O)[C@H](C)C[C@@]2(C)O)O[C@H](C)C[C@@H]1N(C)C,inactive,
CC1(C)NC(=O)N(c2ccc([N+](=O)[O-])c(C(F)(F)F)c2)C1=O,inactive,
Oc1c(Cl)ccc(Cl)c1Cl,inactive,
O=C(O)CCCC(=O)O,inactive,
Cc1ccc(C(C)(C)C)c(O)c1,,-12.2% (inactive)
CC(C)[N+](C)(CCOC(=O)C1c2ccccc2Oc2ccccc21)C(C)C,inactive,
CC(C)(Oc1ccc(Cl)cc1)C(=O)O,inactive,
CC(=O)Oc1c(C)c(C)c2c(c1C)CC[C@@](C)(CCC[C@H](C)CCC[C@H](C)CCCC(C)C)O2,inactive,
CC1(C)O[C@@H]2C[C@H]3[C@@H]4C[C@H](F)C5=CC(=O)C=C[C@]5(C)[C@@]4(F)[C@@H](O)C[C@]3(C)[C@]2(C(=O)CO)O1,inactive,
CC(=O)Nc1ccc2c(c1)Cc1cc(NC(C)=O)ccc1-2,inactive,
CN(Cc1cnc2nc(N)nc(N)c2n1)c1ccc(C(=O)N[C@@H](CCC(=O)O)C(=O)O)cc1,inactive,
O=C(O)c1cc(=O)[nH]c(=O)[nH]1,inactive,
Nc1ccc(N)c(Cl)c1,inactive and 43.6 µM (active),
C[C@]12CC[C@@H]3c4ccc(O)cc4CC[C@H]3[C@@H]1CC[C@H]2O,inactive,
CC1=CC(C)(C)Nc2ccccc21,inactive,
COC(=O)C(C)Oc1ccc(Oc2ncc(C(F)(F)F)cc2Cl)cc1 (stereo not given),inactive,
Cc1ccc(C)c(O)c1,inactive,
OC[C@@H](O)[C@@H](O[C@@H]1O[C@H](CO)[C@H](O)[C@H](O)[C@H]1O)[C@H](O)[C@@H](O)CO,inactive,
CC(=O)OC(C)C,inactive,
C=CC(C)(O)CCC=C(C)C (stereo not given),inactive,
